The list is not random: actives were taken first. Their share in the collection is about 6.5%.
Spn PMK inh: inhibitors of Streptococcus pneumoniae phosphomevalonate kinase | purified PMK, PK/LDH-coupled NADH absorbance 340 nm | inhibition, % at 10 µM | hit rate 0.49% among 65,000 | AID 539;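 active means top-ranked compounds by inhibition in the single 10 µM screen, taking a fixed number of the strongest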;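 further: 0% = full reaction with DMSO carrier and 100% = background rate without enzyme reaction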
Spn MK inh: blocks S. pneumoniae mevalonate kinase; hit rate 0.48% among 65,000; AID 555; purified MK, PK/LDH-coupled NADH absorbance 340 nm; inhibition, % at 10 µM;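 active means ranked among the strongest by inhibition in the single 10 µM screen, a fixed top-ranked set picked for dose follow-up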
DPM-DC inhibit: S. pneumoniae DPM-DC inhibition; calls only at 10 µM; AID 556; purified DPM-DC, PK/LDH coupled NADH fluorescence; hit rate 0.49% among 65,000;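 active means the 320 compounds with the highest percent inhibition in the single-dose primary screen, excluding strongly autofluorescent ones, cut at about 32% in these data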;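 further: kinetic rate of NADH fluorescence loss reporting ADP formed by the decarboxylase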
NADH enzymes: blocks coupling enzymes of NAD/NADH assays; coupled PK/LDH NADH assays, four targets; IC50, µM (highest dose often 10 µM), for the others: at the top dose inhibition; hit rate 0.02% among 65,000; AID 774;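 active means single-dose screening hits from any of four coupled enzyme assays that gave an IC50 when retested across doses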;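 further: the DPM-DC format reads NADH fluorescence rather than 340 nm absorbance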
Abs 340nm: compounds absorbing at 340 nm. compound absorbance at 340 nm, fold over control. fold change at 10 µM. 65,000 tested, under 10 active;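 active means at 10 µM dose, initial 340 nm absorbance at least 2 fold that of control wells; inactive means change under 2 fold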;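 further: initial absorbance extrapolated from kinetic A340 decline of NADH oxidation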
Fluor 339 460: intrinsic fluorescence of library compounds, ex339/em460 – biochemical, MLSMR library, data from DPM-DC assay, artefact control, profiling panel. compound autofluorescence, ex339/em460 nm, NADH buffer; active compounds read high; 1 = no-compound wells, NADH background. fluorescence fold increase at 10 µM. hit rate 5.5% among 65,000. AID 709;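 active means at 10 µM, mean starting fluorescence two-fold or more over control wells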;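 further: signal is the first read of a kinetic run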
* = called active by the depositor; i = inactive; x = not tested or not shown; + = active, no number; [ ] = another dose, or the depositor's remark.

SMILES | Spn PMK inh | Spn MK inh | DPM-DC inhibit | NADH enzymes | Abs 340nm | Fluor 339 460
Cc1cc(C)n(-c2nc3sc4c(c3c3nnc(SCC(N)=O)n23)CC(C)(C)OC4)n1 | 0 | 3 | i | 0% | 1.1 | 2.7*
Cc1oc(C(=O)O)cc1COc1ccc2c(C)cc(=O)oc2c1 | 1 | 1 | i | 5% | 1.1 | 2.1*
Cc1ccc(-c2nc3cnccn3c2Nc2ccccc2)o1 | 7 | 10 | x | 9% | 1.1 | 2.1*
CN(C)c1ccc(-c2noc(-c3ccccc3O)n2)cc1 | 8 | 8 | x | 8% | 1 | 5.3*
Nc1c2c(nc3ccccc13)N(C1CCCCC1)CC2 | 0 | 49* | x | 25% | 1.1 | 2.3*
COc1cc(-c2nnc(SCC(=O)c3ccccc3)o2)cc(OC)c1OC | 14 | 0 | i | 5% | 1 | 1.1
CCOC(=O)c1c(-c2ccc(C)s2)csc1NC(=O)c1ccco1 | 4 | 0 | i | 4% | 1.1 | 3.5*
CN(C)c1ccc(-n2cc3c(=O)n(C)c(=O)n(C)c3c2)cc1 | 5 | 4 | i | 7% | 1.1 | 1.9
CCOCCCNC(=O)C1CCCN1C(=O)NC1CCCCC1 (stereo not given) | 13 | 9 | i | 7% | 0.97 | 1.1
COc1ccccc1N1CCN(c2nc(N)c(C#N)c(CC#N)c2C#N)CC1 | 4 | 7 | i | 7% | 1.1 | 1.1
Cc1cccc(NC(=O)c2cnc3sccn3c2=O)c1 | 1 | 6 | i | 5% | 1.2 | 1
N#Cc1c(F)cccc1N1CCOCC1 | 0 | 11 | i | 6% | 1 | 3.1*
Cc1ccc(Cl)cc1N1CCN(S(=O)(=O)c2ccc3c(c2)oc(=O)n3C)CC1 | 12 | 7 | i | 6% | 1 | 1.1
COc1ccc(N2CCN(c3ccc(NC(=O)c4ccc5c(c4)OCO5)cc3C#N)CC2)cc1 | 10 | 7 | i | 7% | 1 | 1.9
COn1c(C)c(C(C)=O)c2c3nonc3ccc21 | 14 | 11 | i | 15% | 1 | 3*
CCOC(=O)N1CCC(N2CC34C=CC(O3)C(C(=O)O)C4C2=O)CC1 (stereo not given) | 0 | 8 | i | 1% | 0.99 | 1.1
CCOC(=O)c1[nH]c(C)c(/C(O)=C2\C(=O)C(=O)N(CCCN(C)C)C2c2cccnc2)c1C (stereo not given) | 9 | 10 | i | 6% | 1.1 | 1
CC(=O)N1CCc2cc(S(=O)(=O)CCC(=O)Nc3c(C)n(C)n(-c4ccccc4)c3=O)ccc21 | 18 | 8 | i | 9% | 0.98 | 1.1
O=C(c1cccn2c(=O)c3cc(Cl)ccc3nc12)N1CCOCC1 | 13 | 1 | x | 2% | 1.1 | 3.3*
O=C(C1CCCN(S(=O)(=O)c2cccc3cccnc23)C1)N1CCc2ccccc21 (stereo not given) | 11 | 4 | i | 5% | 1.1 | 1.2
CCCC(=O)Nc1ccc(-c2nc3cc(C)c(C)cc3o2)cc1 | 7 | 6 | x | 7% | 1 | 3.8*
COc1ccc(NC(=O)c2oc3ccccc3c2NC(=O)COc2ccccc2OC)c(OC)c1 | 7 | 2 | x | 5% | 1.1 | 5*
O=C(Oc1ccccc1)c1c(Cl)cccc1P(=O)(O)O | 8 | 0 | i | 3% | 1 | 1
C/C(=N\O)c1ccc2c3ccccc3n(C)c2c1 | 1 | 11 | i | 10% | 1 | 2.7*
CCOC(=O)c1c(C)oc2ccc(O)c(CN3CCCCC3)c12 | 11 | 3 | i | 5% | 0.99 | 1.1
SMILES | Spn PMK inh | Spn MK inh | DPM-DC inhibit | NADH enzymes | Abs 340nm | Fluor 339 460
COc1ccccc1Oc1c(C)oc2c(CN3CCN(CCO)CC3)c(O)ccc2c1=O | 7 | 0 | x | 4% | 1.1 | 4*
COc1cccc(C2(O)CCN(C(=O)C3CCC3)CC2)c1 | 4 | 0 | i | 1% | 0.97 | 1.1
Cc1cc(NC(=O)c2cc(S(=O)(=O)N3CCCCC3)ccc2C)n(-c2ccccn2)n1 | 0 | 0 | i | 0% | 1 | 1.1
CCOC(=O)C1CCCN(Cc2cc(Br)c(OC)cc2OC)C1 (stereo not given) | 0 | 50* | i | 17% | 1.1 | 1.1
Cc1ccc2c(c1)N(CC(=O)OC(CC(C)C)C(=O)NC1CCCC1)C(=O)CO2 (stereo not given) | 4 | 11 | i | 5% | 1 | 1.1
CC(=O)N1c2ccccc2C(=O)C1N1CCCCC1 (stereo not given) | 0 | 13 | i | 6% | 1.1 | 1.5
COc1ccc(C(=O)N2CCC(C(=O)Nc3ccc(OC)c(OC)c3)CC2)cc1 | 5 | 4 | i | 3% | 1 | 1.1
Cc1cc(C(=O)NCc2ccccc2)c(=O)[nH]c1C | 17 | 9 | x | 13% | 1.1 | 2.1*
Cc1oc(-c2cc(Cl)ccc2Cl)cc1-c1nn2c(C)nnc2s1 | 18 | 0 | i | 6% | 1 | 1.1
CCOC(=O)N1CCC(N2Cc3cccc(C(=O)NC(C)c4ccc5c(c4)OCCO5)c3C2=O)CC1 (stereo not given) | 2 | 8 | i | 3% | 1 | 1.1
Cc1ccc(C2NC(=O)c3ccccc3N2)s1 (stereo not given) | 13 | 2 | x | 8% | 1.1 | 2.1*
Cc1cc(C(=O)CSc2nc3ccccc3c(=O)n2C)c(C)n1Cc1ccc2c(c1)OCO2 | 11 | 5 | i | 5% | 1 | 1.1
Cn1cc(C(=O)NCCN2CCN(c3cccc(Cl)c3)CC2)c2c3ccccc3n(C)c2c1=O | 5 | 0 | i | 2% | 1.1 | 2*
CCCn1c(-c2cccs2)nc2ccccc21 | 0 | 10 | x | 5% | 1 | 3.7*
CC1=CC(c2ccccc2)n2nc(N3C(=O)C4CC=CCC4C3=O)nc2N1 (stereo not given) | 12 | 2 | x | 7% | 1 | 2.3*
COc1cc(OC)c(OC)cc1/C=N/n1c(C)nnc1C | 10 | 9 | x | 10% | 1.1 | 2.2*
COC(=O)CSc1nc2sc3c(c2c(=O)n1C1CCCCC1)CCN(C)C3 | 3 | 1 | x | 13% | 1.1 | 2.5*
Cc1cc(=O)oc2cc(OC(C)C(=O)N3CCCc4ccccc43)ccc12 (stereo not given) | 0 | 0 | i | 2% | 1.1 | 1.7
COc1ccc(C(=O)N2CCN(c3nc4cc(C)ccc4cc3C#N)CC2)c(OC)c1 | 6 | 6 | i | 2% | 1 | 1.4
CCOC(=O)N1CCN(C(=O)C2CCN(S(=O)(=O)N3CCCC3)CC2)CC1 | 26* | 0 | i | 9% | 1 | 1.1
CC(C)Cc1nc2oc3c(NCC4CCCO4)ncnc3c2c2c1CCC2 (stereo not given) | 11 | 8 | i | 15% | 1 | 2.6*
CCOc1ccc(OCC)c(NC(=O)CCn2cccc2)c1 | 12 | 2 | i | 5% | 0.98 | 1.1
COc1ccccc1NC(=O)c1ccc(NC(=O)CSc2nnnn2C)cc1 | 21 | 0 | i | 4% | 0.97 | 1
Cc1cc(C)c(NC(=O)CSc2nc3c(c(=O)n2C)SC(C)C3)c(C)c1 (stereo not given) | 3 | 2 | i | 1% | 1 | 1
CC(=O)COc1ccc2c3c(c(=O)oc2c1)CCCC3 | 5 | 2 | x | 4% | 1 | 3.9*
